# Assay results from the supplement of paper PMC8728848.
# Only a selection was taken, and the strongest signals are over-represented in it overall.
# Experiments:
# Test in all cases: glycan array binding signal (z-score within array); higher = stronger binding
# Details in all cases: glycan notation: IUPAC condensed, linker removed
# [1] = system: Fuc(a1-2)Gal(b1-3)GalNAc(b1-3)Gal
# How it was run: (§1)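 The binding signal is a Z-score computed within each array. Data were drawn from 3228 arrays in the Consortium for Functional Glycomics database, restricted to those with a known protein sequence. Scores were averaged over arrays of the same protein sequence at different concentrations or buffers, and over linkers, and negative values can be taken as non-binding.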
# [2] = system: Fuc(a1-2)Gal(b1-3)GlcNAc(b1-2)Man(a1-3)[Fuc(a1-2)Gal(b1-3)GlcNAc(b1-2)Man(a1-6)]Man(b1-4)GlcNAc(b1-4)GlcNAc
# How it was run: as §1
# [3] = system: Fuc(a1-2)Gal(b1-3)GlcNAc6S
# How it was run: as §1
# Fuc(a1-2)Gal(b1-3)GalNAc = system: Fuc(a1-2)Gal(b1-3)GalNAc
# How it was run: as §1
# [4] = system: Fuc(a1-2)Gal(b1-3)GlcNAc(b1-2)Man(a1-3)[Fuc(a1-2)Gal(b1-3)GlcNAc(b1-2)Man(a1-6)]Man(b1-4)GlcNAc(b1-4)[Fuc(a1-6)]GlcNAc
# How it was run: as §1
# [5] = system: Fuc(a1-2)Gal(b1-3)GlcNAc(b1-3)[Fuc(a1-2)Gal(b1-3)GlcNAc(b1-6)]GalNAc
# How it was run: as §1
# [6] = system: Fuc(a1-2)Gal(b1-3)GlcNAc(b1-3)[Fuc(a1-3)[Gal(b1-4)]GlcNAc(b1-6)]Gal(b1-4)Glc
# How it was run: as §1
# [7] = system: Fuc(a1-2)Gal(b1-3)GlcNAc(b1-3)[Gal(b1-4)GlcNAc(b1-6)]Gal(b1-4)Glc
# How it was run: as §1
# Fuc(a1-2)Gal(b1-3)GlcNAc = system: Fuc(a1-2)Gal(b1-3)GlcNAc
# How it was run: as §1
substance,measurement,setting,value
AgI/IIC123-GFP (Streptococcus mutans),glycan array binding signal (z-score),[1],-0.278
same,glycan array binding signal (z-score),[2],-0.189
LcI (Legionella pneumophila),glycan array binding signal (z-score),[1],4.24
same,glycan array binding signal (z-score),[3],1.6
"SiiE (Salmonella typhimurium), A0A0H3NVH0",glycan array binding signal (z-score),Fuc(a1-2)Gal(b1-3)GalNAc,-1.18
same,glycan array binding signal (z-score),[4],2.35
Epa22,glycan array binding signal (z-score),[5],-0.12
"SpGH101 (Streptococcus pneumoniae), Q8DR60",glycan array binding signal (z-score),[6],-0.216
AgI/II Vhelical-GFP (Streptococcus mutans),glycan array binding signal (z-score),[7],-0.296
"Wza (Escherichia coli), P0A930",glycan array binding signal (z-score),Fuc(a1-2)Gal(b1-3)GlcNAc,0.769
